Records with an inconclusive call do not appear. Active and inactive are the calls of the source. Calls follow the shape of the dose curve; as a rule, active = well fitted inhibition curve with a large enough effect; inconclusive = small, poorly fitted or top-dose-only effect; inactive = no such curve, though single readings can be large or run the other way.
Test: InCell qHTS Assay for Inhibitors of the mTORC1 Signaling Pathway in MEF (Tsc2-/-, p53-/-) Cells: Hit Validation;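 also: phospho-S6 Ser235/236 signal normalized to propidium iodide cell count per well; nearly all actives have a fitted effect of over 75% in size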
Conditions: phospho-rpS6 immunofluorescence, 24 h; activity change, negative = inhibition: at 38.3 µM (top of the series)
Potency is read from the fitted curve at half-maximal effect.

| SMILES | activity change, negative = inhibition | Potency |
| --- | --- | --- |
| Cc1ccc(C)c(N2CCN(CCCNC(=O)c3nnc(Cc4ccc(F)cc4Cl)o3)CC2)c1 | 1.72% | – |
| CCC1CCc2nc3sc(C(=O)Nc4cccc(F)c4)c(N)c3cc2C1 (stereo unspecified) | -100% | – |
| COc1ccc(N(C)C(=O)c2cc(S(=O)(=O)N3CCc4ccccc43)cn2C)c(OC)c1 | -100% | – |
| O=C(/C=C/c1ccco1)Nc1ccc(Cl)c(-c2nc3cc(Cl)ccc3o2)c1 | -100% | – |
| CCS(=O)(=O)c1ncc(Cl)c(C(=O)NCc2ccc(OC)cc2)n1 | – | 4.65 µM (active) |
| COc1ccc(S(=O)(=O)N(CCc2ccccc2)CC(=O)Nc2cccc(OC)c2)cc1 | -100% | – |
| CC(C)c1ccc(NS(=O)(=O)c2ccc3nc(-c4ccccc4)[nH]c3c2)cc1 | -100% | – |
| O=C(Nc1ccc2oc(-c3ccc4ccccc4c3)nc2c1)c1cc(Br)ccc1Cl | – | 18.5 µM (active) |
| O=C(NCCc1ccc(Cl)cc1)C(=O)NCC(c1cccs1)S(=O)(=O)c1cccs1 (stereo unspecified) | -100% | – |
| CCCN(c1ccccc1CC)S(=O)(=O)c1ccc2c(c1)CC(C)N2C(=O)C1CC1 (stereo unspecified) | -100% | – |
| COc1cc(C2CC(=O)Nc3cc4c(cc32)OCCO4)cc(Br)c1OC (stereo unspecified) | -100% | – |
| CCCCS(=O)(=O)c1nc(-c2ccc(Br)cc2)cc(-c2ccccc2)c1C#N | – | 16.5 µM (active) |
| Cc1cccc(OCC(=O)Nc2ccc3c(c2)N(C)C(=O)c2ccccc2S3)c1 | -100% | – |
| Cc1ccc(C)c(NC(=O)c2nc(S(=O)(=O)Cc3ccc(F)cc3)ncc2Cl)c1 | – | 3.29 µM (active) |
| Oc1ccccc1Nc1nc(-c2ccccc2)c2cc(Cl)ccc2n1 | -100% | – |
| Cc1nc2nncn2c(NCc2ccc(F)cc2)c1C | -100% | – |
